This is an account of results in PubChem BioAssay (NCI).

This is part of a sample that, as a whole, favours compounds with a hit. Of some 83,000 tested, about 20% had one in any assay.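 Single-dose data. Exposure time 48 hours. Values below 10 considered active.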 Values without a mark were called inactive. The source made the active and inactive calls.

Among the test systems are DU-145 prostate; K-562 leukemia; MALME-3M melanoma; MDA-MB-231 breast; RXF 393 renal; SF-268 CNS; SF-295 CNS; UACC-257 melanoma; M14 melanoma; SF-539 CNS.
What all share (experiment): NCI-60 one-dose screen, 48 h (100 = growth as untreated, 0 = no growth, -100 = all killed)
What all share (conditions): 10 µM

Consider `C[CH2][Hg][S]c1ccccc1C(=O)O`, for which the growth in the experiment with DU-145 prostate is -28.6% (active); in the experiment with K-562 leukemia, -4.39% (active); with MALME-3M melanoma it was -96.4% (active); in the experiment on MDA-MB-231 breast, -5.17% (active); in the experiment with RXF 393 renal, -96.8% (active); in the experiment on SF-268 CNS it was -18.6% (active). In addition, the growth is 97.2% in the experiment on SF-295 CNS, -98.5% (active) with UACC-257 melanoma and -67.1% (active) with M14 melanoma.

In the case of `C[C@@H]1C[C@@H]([C@H](O)CC2CC(=O)NC(=O)C2)C(=O)[C@@H](C)C1`, the growth with DU-145 prostate was 4.37% (active); in the experiment with MALME-3M melanoma it was 1.97% (active); in the experiment with MDA-MB-231 breast it was 0.445% (active); in the experiment on SF-268 CNS, 5.71% (active); with SF-295 CNS, 2.62% (active); in the experiment on SF-539 CNS, -5.66% (active). Moreover, the results for the growth with UACC-257 melanoma and with M14 melanoma were -4.83% (active) and -9.1% (active), respectively.

As for `Cc1cc(C)c(C[N+](C)(C)C)c(C)c1C`, the growth in the experiment on DU-145 prostate is 5.6% (active); in the experiment on K-562 leukemia it was 7.21% (active); in the experiment on MDA-MB-231 breast, -12.6% (active); in the experiment with SF-268 CNS, 2.43% (active); in the experiment with SF-295 CNS it was 2.12% (active); with SF-539 CNS, -7.58% (active). Further, the growth in the experiment on UACC-257 melanoma was 16.9%; in the experiment with M14 melanoma, 10.5%.

On to `COc1ccc(/C=C(\C)[N+](=O)[O-])cc1OC`, for which the growth was 18.6% with DU-145 prostate; -9.93% (active) with K-562 leukemia; -72.2% (active) in the experiment on MALME-3M melanoma; 77.9% in the experiment on MDA-MB-231 breast; 12% in the experiment on SF-268 CNS; 69% with SF-295 CNS. The growth in the experiment with SF-539 CNS was 62.8%; in the experiment on UACC-257 melanoma it was -80.4% (active); in the experiment with M14 melanoma, -41.9% (active).

Consider `CC(Cc1ccc2c(c1)OCO2)NN` (stereo not given), for which the growth was 113% in the experiment with DU-145 prostate; 82% with K-562 leukemia; 97.2% with MALME-3M melanoma; 104% with MDA-MB-231 breast; 111% with RXF 393 renal; 100% with SF-268 CNS. For the same molecule, the figures for the growth in the experiment on SF-295 CNS, with SF-539 CNS and in the experiment on M14 melanoma were 91%, 91.9% and 96.7%, respectively.

For `O=[N+]([O-])/C=C\c1ccc2c(c1)OCO2`, the growth with DU-145 prostate is 88.7%; in the experiment with K-562 leukemia, 78.2%; in the experiment on MDA-MB-231 breast, 101%; in the experiment on RXF 393 renal it was 74.4%; in the experiment with SF-268 CNS it was 86.7%; with SF-295 CNS, 83.3%. Moreover, the growth is 94.8% in the experiment on SF-539 CNS, 75% in the experiment on UACC-257 melanoma and 76.6% with M14 melanoma.

For the molecule `Cc1ccc(NC(=O)CBr)cc1`, the growth is 105% with DU-145 prostate; 70.8% in the experiment on K-562 leukemia; 87.5% with MALME-3M melanoma; 95.1% with MDA-MB-231 breast; 102% with RXF 393 renal; 104% in the experiment with SF-268 CNS. In addition, the values for the growth with SF-295 CNS, with SF-539 CNS and with M14 melanoma were 103%, 111% and 97.6%, respectively.

Regarding `COc1cc2c(c(OC)c1OC)-c1ccc(O)c(=O)cc1[C@@H](NC(C)=O)CC2`, the growth with DU-145 prostate was 61.5%; with K-562 leukemia, 46.8%; in the experiment with MALME-3M melanoma, 79.8%; in the experiment with MDA-MB-231 breast it was 72.2%; with RXF 393 renal, 59.7%; with SF-268 CNS, 47.5%. Moreover, the growth in the experiment with SF-539 CNS is 51.5%; in the experiment with UACC-257 melanoma it was 75.7%; in the experiment with M14 melanoma it was 52.7%.

Take `[Cl][Sn]([c]1ccccc1)([c]1ccccc1)[c]1ccccc1`: the growth is -84.3% (active) in the experiment with DU-145 prostate; 0.0368% (active) in the experiment with K-562 leukemia; -64% (active) in the experiment on MALME-3M melanoma; -81.5% (active) with RXF 393 renal; -79.2% (active) in the experiment on SF-268 CNS; -62.1% (active) with SF-295 CNS. Moreover, the growth is -89.5% (active) with SF-539 CNS, -93.9% (active) in the experiment on UACC-257 melanoma and -76% (active) in the experiment with M14 melanoma.

Regarding `[Cl][Hg][c]1ccc2ccccc2c1`, the growth was -22.1% (active) in the experiment with DU-145 prostate; -13.1% (active) with K-562 leukemia; -69.6% (active) in the experiment with MDA-MB-231 breast; -97% (active) with RXF 393 renal; -70.4% (active) with SF-268 CNS; 17.3% in the experiment on SF-295 CNS. Also, the growth is -13.7% (active) in the experiment with SF-539 CNS, -86.7% (active) with UACC-257 melanoma and -99.1% (active) in the experiment with M14 melanoma.

Consider `COC1CC2C=C(C)/C=C/C=C/C(=O)NC(c3ccccc3)C/C=C/CCC(O)CC(=O)C2=C1O` (stereo not given), for which the growth in the experiment with DU-145 prostate is -85.6% (active); in the experiment with K-562 leukemia it was -52.2% (active); in the experiment with MALME-3M melanoma, -84.5% (active); with MDA-MB-231 breast, -74.8% (active); in the experiment with RXF 393 renal it was -90.6% (active); with SF-268 CNS it was -78.3% (active). In addition, the growth in the experiment with SF-295 CNS was -89.3% (active); with SF-539 CNS, -99.4% (active); in the experiment with M14 melanoma, -95.7% (active).

For the molecule `CC(=O)[O][Hg][c]1c(C)c(C)cc(C)c1C`, the growth in the experiment with DU-145 prostate was -61% (active); with K-562 leukemia it was -10.1% (active); with MDA-MB-231 breast it was -51.5% (active); in the experiment with RXF 393 renal it was -45.5% (active); in the experiment on SF-268 CNS it was -74.4% (active); with SF-295 CNS, 13.6%. Moreover, the growth in the experiment with SF-539 CNS was 41.9%; with UACC-257 melanoma, -64.1% (active); in the experiment on M14 melanoma, -87% (active).

`C=C1C(=O)O[C@@H]2C[C@@H](C)[C@@H]3C=CC(=O)[C@@]3(C)[C@@H](O)[C@H]12`: the growth in the experiment with DU-145 prostate is -100% (active); with K-562 leukemia it was -56.9% (active); with MALME-3M melanoma, -76.6% (active); in the experiment with MDA-MB-231 breast it was -63.2% (active); in the experiment with RXF 393 renal, 1.51% (active); with SF-268 CNS it was -45% (active). In addition, the growth in the experiment on SF-295 CNS is -35.8% (active); in the experiment with SF-539 CNS, -73.3% (active); in the experiment with UACC-257 melanoma, 1.25% (active); in the experiment on M14 melanoma, -64.8% (active).

Turning to `Oc1c(Cl)cc(Cl)c2ccccc12.[Cu+2]`, the growth was 106% in the experiment with DU-145 prostate; 69% in the experiment with K-562 leukemia; 96.3% in the experiment on MALME-3M melanoma; 81.4% with MDA-MB-231 breast; 103% in the experiment with RXF 393 renal; 109% with SF-268 CNS. Also, the figures for the growth with SF-539 CNS, with UACC-257 melanoma and in the experiment on M14 melanoma were 108%, 113% and 97.9%, respectively.
